# Test results reported in PubChem BioAssay (NCATS).
# Records with an inconclusive call do not appear. A call without a number means that no potency is given here. Activity calls are given as the source filed them. Unless noted, calls follow the shape of the dose curve; as a rule, active = well fitted curve in the direction sought with a large enough effect; inconclusive = small, poorly fitted or top-dose-only effect, or another doubt; inactive = no such curve, though single readings can be large; an effect the other way counts as inactive or inconclusive.
# Assays:
# [1] = biological target: Cytochrome P450 2C9 (Homo sapiens) (UniProt P11712); assay: qHTS Assay for Inhibitors and Substrates of Cytochrome P450 2C9 (AID 883); also: nearly all actives have a fitted effect of over 60% in size
# Chain of Cytochrome P450 2C9 (Homo sapiens) (P11712 whole entry, looked up): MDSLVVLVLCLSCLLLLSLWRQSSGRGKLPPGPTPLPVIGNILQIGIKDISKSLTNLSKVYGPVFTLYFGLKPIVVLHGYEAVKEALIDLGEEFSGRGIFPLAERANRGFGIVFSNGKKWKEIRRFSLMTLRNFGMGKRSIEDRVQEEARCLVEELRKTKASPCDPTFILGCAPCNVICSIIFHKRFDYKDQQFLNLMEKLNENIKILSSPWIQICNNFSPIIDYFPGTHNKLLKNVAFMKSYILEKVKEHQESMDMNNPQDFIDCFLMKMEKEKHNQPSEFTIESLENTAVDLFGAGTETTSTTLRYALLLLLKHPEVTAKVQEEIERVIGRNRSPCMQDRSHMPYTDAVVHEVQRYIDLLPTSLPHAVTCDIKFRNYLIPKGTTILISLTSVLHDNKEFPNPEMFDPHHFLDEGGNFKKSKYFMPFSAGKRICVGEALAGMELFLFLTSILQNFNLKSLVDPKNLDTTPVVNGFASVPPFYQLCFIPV
# Method in brief: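 CYP2C9 deoxyluciferin hydroxylation, 37C, 60 min with NADPH regeneration; 10nM enzyme, 100uM Luciferin-H (KM). Glo detection reagent stopped reaction; luminescence normalized to sulphaphenazole (57uM) full inhibition.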
# [2] = biological target: Cytochrome P450 3A4 (Homo sapiens) (UniProt P08684); assay: qHTS Assay for Inhibitors and Substrates of Cytochrome P450 3A4 (AID 884); also: series mostly up to about 57 µM; nearly all actives have a fitted effect of over 50% in size
# Chain of Cytochrome P450 3A4 (Homo sapiens) (P08684 whole entry, looked up): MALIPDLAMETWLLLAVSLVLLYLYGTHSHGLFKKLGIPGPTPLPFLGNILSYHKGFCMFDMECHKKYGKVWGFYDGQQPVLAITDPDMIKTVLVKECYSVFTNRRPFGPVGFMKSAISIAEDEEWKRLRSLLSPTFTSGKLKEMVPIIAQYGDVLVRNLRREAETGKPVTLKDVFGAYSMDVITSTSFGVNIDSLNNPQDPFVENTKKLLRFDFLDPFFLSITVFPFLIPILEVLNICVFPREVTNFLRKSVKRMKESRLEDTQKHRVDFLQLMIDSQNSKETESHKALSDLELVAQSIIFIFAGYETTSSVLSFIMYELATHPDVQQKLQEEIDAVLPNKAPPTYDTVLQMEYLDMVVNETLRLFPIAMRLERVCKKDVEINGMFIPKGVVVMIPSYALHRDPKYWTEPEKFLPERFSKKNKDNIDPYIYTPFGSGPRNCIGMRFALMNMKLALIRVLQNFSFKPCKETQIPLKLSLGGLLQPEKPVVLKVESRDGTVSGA
# Method in brief: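 Luminescent readout of luciferin produced by CYP3A4 (20 nM) dealkylation of Luciferin-PPXE, 25 uM (its KM). NADPH-driven reaction ran 60 min at RT after 10 min compound preincubation; data scaled to 57 uM ketoconazole as 100% inhibition.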
# [3] = biological target: Cytochrome P450 2D6 (Homo sapiens) (UniProt P10635); assay: qHTS Assay for Inhibitors and Substrates of Cytochrome P450 2D6 (AID 891);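 also: luciferin methyl ether substrate demethylated by CYP2D6 with NADPH regeneration; nearly all actives have a fitted effect of over 60% in size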
# Chain of Cytochrome P450 2D6 (Homo sapiens) (P10635 whole entry, looked up): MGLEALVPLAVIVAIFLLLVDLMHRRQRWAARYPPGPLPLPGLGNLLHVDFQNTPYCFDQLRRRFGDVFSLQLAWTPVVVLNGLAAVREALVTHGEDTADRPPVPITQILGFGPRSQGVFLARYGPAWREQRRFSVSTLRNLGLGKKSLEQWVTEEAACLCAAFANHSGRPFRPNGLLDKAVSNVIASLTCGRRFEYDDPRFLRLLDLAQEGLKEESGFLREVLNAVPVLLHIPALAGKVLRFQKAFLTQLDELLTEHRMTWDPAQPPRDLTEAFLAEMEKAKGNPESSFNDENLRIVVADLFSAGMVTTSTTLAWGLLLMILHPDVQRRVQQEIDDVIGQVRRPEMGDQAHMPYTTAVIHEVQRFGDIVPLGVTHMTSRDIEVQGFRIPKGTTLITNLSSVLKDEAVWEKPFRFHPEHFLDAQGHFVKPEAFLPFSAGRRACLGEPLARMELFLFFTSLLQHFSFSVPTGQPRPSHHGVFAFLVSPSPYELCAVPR
# Method in brief: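 Luminescent read-out of luciferin formed by 5 nM human CYP2D6 demethylating 30 uM Luciferin-ME EGE (Km level) over 60 min at room temperature after NADPH regeneration addition. Data normalized to full inhibition by 1.43 uM quinidine.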
# [4] = biological target: Cytochrome P450 2C19 (Homo sapiens) (UniProt P33261); assay: qHTS Assay for Inhibitors and Substrates of Cytochrome P450 2C19 (AID 899); also: nearly all actives have a fitted effect of over 60% in size
# Chain of Cytochrome P450 2C19 (Homo sapiens) (P33261 whole entry, looked up): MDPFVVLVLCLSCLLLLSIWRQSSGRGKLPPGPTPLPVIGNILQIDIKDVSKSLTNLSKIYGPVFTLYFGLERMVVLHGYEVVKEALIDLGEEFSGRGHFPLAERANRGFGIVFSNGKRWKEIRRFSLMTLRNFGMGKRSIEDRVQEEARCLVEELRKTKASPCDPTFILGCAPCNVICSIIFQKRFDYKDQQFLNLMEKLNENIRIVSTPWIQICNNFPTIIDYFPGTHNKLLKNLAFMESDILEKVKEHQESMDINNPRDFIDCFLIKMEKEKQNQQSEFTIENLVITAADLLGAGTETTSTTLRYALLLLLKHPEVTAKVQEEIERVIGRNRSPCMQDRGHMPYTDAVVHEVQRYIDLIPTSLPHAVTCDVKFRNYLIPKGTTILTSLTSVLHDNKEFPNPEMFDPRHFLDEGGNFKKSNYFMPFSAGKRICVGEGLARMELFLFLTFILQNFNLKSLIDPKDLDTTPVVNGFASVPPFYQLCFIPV
# Method in brief: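 In 50mM KPO4, the reaction held 5nM enzyme and KM-level (10uM) Luciferin-H EGE; it ran 60 min at 37C after NADPH regeneration and a 10 min compound preincubation. Luminescence values were scaled to 57uM ketoconazole as complete inhibition.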
# [5] = qHTS for Inhibitors of Plasmodium falciparum (CP250) proliferation (AID 504320)
# Method in brief: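 Parasite growth measured as SYBR Green DNA fluorescence (ex 485, em 535 nm) after overnight lysis following 72 h culture at 37 °C, 0.3% parasitemia, 2.5% hematocrit. Values normalized against DMSO and 0.29 uM artemisinin controls, with plate-stack correction.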
# [6] = biological target: Atrial natriuretic peptide receptor 1 (Homo sapiens) (UniProt P16066); assay: Natriuretic polypeptide receptor (hNpr1) antagonism - Pilot CMLD screen (AID 1347052; calls by dose curve;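 also: cGMP level read as GloSensor luciferase luminescence after agonist stimulation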; also: potency is read from the fitted curve at half-maximal effect;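 as to activity change, negative = inhibition: HEK293 cells with hNpr1 stimulated by hNppA peptide at 0.1 nM; series mostly up to about 9.2 µM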)
# Chain of Atrial natriuretic peptide receptor 1 (Homo sapiens) (P16066 whole entry, looked up): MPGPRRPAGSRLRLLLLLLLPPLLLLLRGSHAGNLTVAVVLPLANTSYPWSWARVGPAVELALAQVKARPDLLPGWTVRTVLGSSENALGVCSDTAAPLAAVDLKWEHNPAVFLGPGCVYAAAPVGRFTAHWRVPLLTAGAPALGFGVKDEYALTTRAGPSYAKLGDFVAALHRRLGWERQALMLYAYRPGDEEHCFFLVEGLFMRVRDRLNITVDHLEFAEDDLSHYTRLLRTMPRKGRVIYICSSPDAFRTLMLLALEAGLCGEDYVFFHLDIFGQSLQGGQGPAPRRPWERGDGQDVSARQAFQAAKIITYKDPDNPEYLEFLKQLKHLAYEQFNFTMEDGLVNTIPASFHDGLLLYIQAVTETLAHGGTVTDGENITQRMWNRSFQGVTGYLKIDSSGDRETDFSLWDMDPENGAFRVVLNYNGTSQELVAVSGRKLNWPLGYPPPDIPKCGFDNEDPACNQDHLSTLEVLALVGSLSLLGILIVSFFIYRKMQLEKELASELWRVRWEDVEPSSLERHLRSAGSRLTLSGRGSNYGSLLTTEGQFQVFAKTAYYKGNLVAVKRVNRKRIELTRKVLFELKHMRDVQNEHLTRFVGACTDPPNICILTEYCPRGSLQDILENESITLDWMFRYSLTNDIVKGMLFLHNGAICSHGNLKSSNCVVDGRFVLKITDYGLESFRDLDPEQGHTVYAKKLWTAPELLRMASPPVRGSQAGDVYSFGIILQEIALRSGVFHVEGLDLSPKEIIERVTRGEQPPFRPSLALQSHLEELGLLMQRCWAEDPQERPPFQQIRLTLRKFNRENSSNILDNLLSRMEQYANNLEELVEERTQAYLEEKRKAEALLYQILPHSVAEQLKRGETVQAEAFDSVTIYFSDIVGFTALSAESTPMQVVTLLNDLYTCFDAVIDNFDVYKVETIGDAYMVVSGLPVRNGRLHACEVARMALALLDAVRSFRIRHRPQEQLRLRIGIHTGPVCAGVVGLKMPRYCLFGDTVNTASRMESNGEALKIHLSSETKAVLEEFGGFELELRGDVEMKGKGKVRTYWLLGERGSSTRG
# Furin (Homo sapiens) = Furin (Homo sapiens) (UniProt P09958); assay: Furin counterscreen qHTS for Zika virus inhibitors (AID 1347149); also: nearly all actives have a fitted effect of over 70% in size; also: potency is read from the fitted curve at half-maximal effect;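 as to activity change, negative = inhibition: purified recombinant full-length human furin enzyme at 5 nM; fluorescence gain from furin cutting a BOC-RVRR-AMC peptide substrate over 15 min; top concentration of the series differs between compounds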
# Chain of Furin (Homo sapiens) (P09958 whole entry, looked up): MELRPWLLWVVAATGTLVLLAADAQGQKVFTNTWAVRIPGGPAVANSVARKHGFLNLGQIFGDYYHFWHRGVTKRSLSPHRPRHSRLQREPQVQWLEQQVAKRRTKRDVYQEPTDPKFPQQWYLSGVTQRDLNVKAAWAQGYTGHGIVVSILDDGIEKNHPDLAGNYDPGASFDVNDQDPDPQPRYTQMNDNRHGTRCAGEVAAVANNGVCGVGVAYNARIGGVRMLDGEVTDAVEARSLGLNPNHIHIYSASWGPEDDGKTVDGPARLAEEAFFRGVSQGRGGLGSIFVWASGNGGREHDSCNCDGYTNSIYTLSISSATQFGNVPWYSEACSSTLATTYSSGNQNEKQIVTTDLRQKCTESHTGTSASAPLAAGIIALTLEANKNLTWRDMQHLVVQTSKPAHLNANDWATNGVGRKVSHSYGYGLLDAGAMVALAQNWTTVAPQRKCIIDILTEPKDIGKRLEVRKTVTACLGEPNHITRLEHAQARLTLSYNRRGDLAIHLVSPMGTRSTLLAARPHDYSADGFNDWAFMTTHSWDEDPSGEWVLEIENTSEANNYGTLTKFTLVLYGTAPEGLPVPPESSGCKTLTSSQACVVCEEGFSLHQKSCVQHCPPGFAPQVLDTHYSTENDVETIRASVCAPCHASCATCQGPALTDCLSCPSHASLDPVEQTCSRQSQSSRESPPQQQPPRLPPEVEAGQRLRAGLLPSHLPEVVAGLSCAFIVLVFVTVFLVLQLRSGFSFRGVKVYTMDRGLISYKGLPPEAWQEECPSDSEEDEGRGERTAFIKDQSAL
# Method in brief: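 Counterscreen measures cleavage of 2 microM BOC-RVRR-AMC, below its ~15 microM Km, by 5 nM full-length human furin at pH 7.0 after a 15-min compound preincubation. Inhibition derives from the 15-min fluorescence increase at 37C.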
# [7] = biological target: N-terminal Xaa-Pro-Lys N-methyltransferase 1 (Homo sapiens) (UniProt Q9BV86); assay: qHTS Assay for Inhibitors of N-terminal methyltransferase 1 (NTMT1): LOPAC validation of the NTMT1 SAHH-coupled ThioGlo3 Assay (AID 1347143);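 also: SAH from peptide methylation measured as thiol fluorescence via SAHH coupling and ThioGlo3; potency is read from the fitted curve at half-maximal effect; nearly all actives have a fitted effect of over 70% in size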
# Chain of N-terminal Xaa-Pro-Lys N-methyltransferase 1 (Homo sapiens) (Q9BV86 whole entry, looked up): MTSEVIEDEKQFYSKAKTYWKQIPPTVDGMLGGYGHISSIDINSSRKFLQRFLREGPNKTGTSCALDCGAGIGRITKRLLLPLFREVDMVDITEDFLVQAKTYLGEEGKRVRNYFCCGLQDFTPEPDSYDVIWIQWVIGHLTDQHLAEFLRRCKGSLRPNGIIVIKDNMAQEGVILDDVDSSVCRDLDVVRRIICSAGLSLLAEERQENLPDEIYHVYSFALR
# Method in brief: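 In this qHTS pilot against the LOPAC set, 125nM NTMT1 met compounds tested at multiple concentrations, and fluorescence was normalized to background.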
smiles,measurement,setting,value
CC(C)(C)OC(=O)C1=NOC2(C=CC(=O)C=C2)C1,"activity change, negative = inhibition",[1],-5.68% [at 11.4 µM] (inactive)
same,"activity change, negative = inhibition",[2],-24.2% [at 11.4 µM] (inactive)
same,"activity change, negative = inhibition",[3],-10.1% [at 11.4 µM] (inactive)
same,"activity, negative = inhibition",[4],0.0773% [at 11.4 µM] (inactive)
same,Potency,[5],inactive
same,Potency,[6],376 nM (active)
COC(=O)C1=C(C)N(Cc2ccccc2)C(=NCCc2ccccn2)NC1c1cccc(F)c1 (centres undefined),Potency,[5],inactive
same,Potency,[6],inactive
Cc1c(NS(=O)(=O)c2ccccc2)cc(C(C)C)c(O)c1S(=O)(=O)c1ccc(Cl)cc1,Potency,Furin (Homo sapiens),inactive
N.N.N.N.N.N.N.N.N.N.N.N.N.N.O.O.[Cl-].[Cl-].[Cl-].[Cl-].[Cl-].[Cl-].[Ru+4].[Ru+5].[Ru+5],Potency,[7],44700 nM (active)
NC(=O)[C@@H](CCCN=C(N)N)NC(=O)[C@@H](CCCN=C(N)N)NC(=O)[C@@H](CCCN=C(N)N)NC(=O)[C@@H](CCCN=C(N)N)NC(=O)[C@@H](CCCN=C(N)N)NC(=O)[C@H](N)CCCN=C(N)N,Potency,Furin (Homo sapiens),2510 nM (active)
COc1ccc2c(c1)[C@@]1(OCCC=C[C@@H]1C)C(=O)N2Cc1ccccc1C(F)(F)F,Potency,[5],inactive
same,Potency,[6],inactive
C=CC[C@@H]1C=C[C@H](ON=C(C)CCN2CCc3nc(CC)c(CC)cc3C2)[C@H](CO)O1,Potency,[5],inactive
same,Potency,[6],inactive
C[C@H]1CC[C@H]2C(=O)N(Cc3cccc([N+](=O)[O-])c3)C[C@H](O)CN2[C@H]1c1cccc(Br)c1,Potency,[5],inactive
same,Potency,[6],inactive
COC(=O)CCC(=O)N1C2=NC3=C(C(=O)N(Cc4ccc5c(c4)OCO5)C3=O)C3N(C)c4ccccc4[C@]23C[C@H]1CO (some centres undefined),Potency,[5],inactive
same,Potency,[6],inactive
